In the library only some 4% were active in any assay of this set; here they are far more common.
PAX8 inh HTS = inhibitors of PAX8 transcriptional activity in RMG-I cells; RMG-I TPO-luciferase reporter, SteadyGlo, 24 h; inhibition, % at 12.6 µM; hit rate 1.2% among 360,000; AID 652154;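 active means mean replicate inhibition at least 60% with every replicate also reaching 60%; inconclusive means only one of the two criteria is met; inactive means mean below 60% and not all replicates reaching 60%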;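 further: luciferase light reporting Pax8 driven TPO promoter activity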
esBAF inh = SWI/SNF esBAF complex inhibition; mouse ES cells, Bmi1-luciferase knock-in reporter, 24 h; 100% = twice the neutral-well signal; reporter increase, % at 12.5 µM; hit rate 2% among 350,000; AID 602393; in the data active means activation above about 40%; inconclusive means no clear call, values can overlap the other calls;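 further: a rise in the Bmi1 reporter signal indicates esBAF inhibition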
MITF TRPM1 HTS = MITF TRPM1 promoter activation in melanoma cells; SK-MEL-5 TRPM1-promoter luciferase, 24 h; % of positive control, neutral wells = 0; activation, % at 12.5 µM; hit rate 0.75% among 300,000;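 active means mean activation of at least 80% with every replicate also reaching 80%; inconclusive means mean reaches 80% but some replicate falls short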
MITF TRPM1 inh = inhibitors of MITF-driven TRPM1 promoter in melanoma cells; inhibition, % at 12.5 µM; SK-MEL-5 TRPM1 promoter luciferase, 24 h; AID 488899; hit rate 0.83% among 330,000;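 active means mean inhibition across replicates of 60% or more, whatever share of single replicates reaches that level; inconclusive means some that reach 60%, reason not given; inactive means mean inhibition across replicates below 60%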
EWS-Fli inh = inhibitors of EWS/Fli oncoprotein transcriptional activity | inhibition, % at 12.6 µM | A673 NR0B1-luciferase reporter, viability-normalised | hit rate 0.67% among 350,000;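 active means mean inhibition of at least 50% after viability correction, with every replicate also passing that limit; inconclusive means mean reaches 50% but only one of two replicates passes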;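 further: firefly luciferase signal divided by Alamar Blue viability fluorescence both relative to DMSO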
Wnt bcat act = activators of Wnt/beta-catenin signaling. Wnt/beta-catenin reporter cell assay, activator, plate reader. activation, % at 9.35 µM. hit rate 1.2% among 300,000. AID 743398; in the data active means activation above about 30%, passing the limit was not always enough; inconclusive means no clear call, values can overlap the other calls
A number is an active result; . = inactive; ? = inconclusive; / = not tested or not shown.

SMILES | PAX8 inh HTS | esBAF inh | MITF TRPM1 HTS | MITF TRPM1 inh | EWS-Fli inh | Wnt bcat act
Cc1c(C(=O)Nc2nccs2)oc2ccc(Br)cc12 | . | 72.4 | . | . | . | .
Oc1oc(-c2ccccc2)nc1C=Nc1ccccc1 | / | / | . | . | / | .
CC(C)C1CC(=O)NC(SCC(=O)Nc2ccc(Br)cc2)=C1C#N (stereo unspecified) | / | 99 | . | . | / | .
C[C@@H]1CCCCO[C@H](CN(C)Cc2ccc(C(F)(F)F)cc2)[C@@H](C)CN([C@H](C)CO)C(=O)c2cc(NC(=O)Nc3ccc(C(F)(F)F)cc3)ccc2O1 | . | . | / | / | . | /
Cc1ccc2nc(Cc3ccc(N)cc3)[nH]c2c1 | / | 43.9 | . | . | / | 39.2
C[C@H](NC(=O)[C@@H]1[C@@H](CO)[C@@H]2Cn3c(ccc(C4=CCCCC4)c3=O)[C@H]1N2)c1ccccc1 | . | . | / | / | . | /
COc1ccc(C(=O)Nc2cc(C)nn2-c2nc3ccccc3[nH]2)c(OC)c1 | . | / | . | . | . | .
CCCC[C@H](CN[C@@H](CNC)[C@H](C)CC)NCCC12CCC(CC1)C2 | . | . | . | 94 | 57 | .
C[C@@H]1CCCCO[C@@H](CN(C)C(=O)Nc2ccc(C(F)(F)F)cc2)[C@@H](C)CN([C@H](C)CO)C(=O)c2cc(NC(=O)Nc3ccc(F)cc3)ccc2O1 | / | / | / | / | . | /
CCc1ccc(NC(=O)c2cc(CC(C)C)on2)cc1 | . | 70.6 | / | / | . | 59.5
Oc1c(CN2CCCCC2)ccc2cccnc12 | . | . | . | 77 | . | .
Cc1cccc(CSC(Nc2ccc(F)cc2)=C(C#N)C#N)c1 | . | / | . | . | / | /
C[C@H]1CCCCO[C@H](CN(C)S(=O)(=O)c2ccc(Cl)cc2)[C@@H](C)CN([C@@H](C)CO)C(=O)c2cc(NC(=O)Nc3ccc(F)cc3)ccc2O1 | . | . | / | / | . | /
Cc1ccc(S(=O)(=O)N[C@H]2CC[C@@H](CCNC(=O)Nc3ccc(Cl)cc3)O[C@H]2CO)cc1 | . | 44.7 | / | / | . | /
COc1cc(/C=C/C(=O)OC2CC3CCC2(C)C3(C)C)ccc1O (stereo unspecified) | / | 47 | . | . | . | .
CCC(=O)Nc1ccc2c(c1)C(=O)N(C)C[C@H](OC)[C@H](C)CN(C(=O)CC)[C@H](C)CO2 | / | . | / | / | . | /
COC(=O)c1sc(-c2ccc(Cl)cc2)cc1NC(=O)c1ccccc1C(=O)O | . | / | / | . | . | .
CCSc1ccc(-c2cccc([N+](=O)[O-])c2)nn1 | . | 49.5 | . | . | . | .
Cc1ccc(S(=O)(=O)CCc2ccccn2)cc1 | . | . | . | . | / | /
C[C@@H]1CCCCO[C@H](CN(C)Cc2ccc(C(F)(F)F)cc2)[C@H](C)CN([C@@H](C)CO)C(=O)c2cc(NC(=O)c3ccccc3)ccc2O1 | 84.5 | . | / | / | 64.3 | /
CCOC(=O)N1C(=O)[C@@](c2ccc(Cl)cc2)(C(C)C)N1C(=O)OCC | 68.9 | . | . | . | . | .
O=C(OCC(=O)N1CCN(C(=O)c2ccco2)CC1)c1cccc(S(=O)(=O)N2CCc3ccccc32)c1 | 101 | . | . | . | . | .
CCn1c(O)c(C=Nc2ccccc2)sc1=S | . | / | / | / | . | /
C[C@H](CO)N1C[C@H](C)[C@@H](CN(C)Cc2ccc(C(=O)Nc3ccccc3N)cc2)Oc2ccc(N(C)C)cc2C1=O | . | . | / | / | ? | /
Cc1cc(C)c2sc(N(CCCN(C)C)C(=O)c3ccc(S(=O)(=O)N4CCCc5ccccc54)cc3)nc2c1 | . | . | . | 82.8 | . | .
SMILES | PAX8 inh HTS | esBAF inh | MITF TRPM1 HTS | MITF TRPM1 inh | EWS-Fli inh | Wnt bcat act
COc1ccc(C(=O)/C=C/c2ccc(N(C)C)cc2)c(OC)c1 | . | / | / | . | . | .
Cc1ccc(NC(=O)CCCN2C(=O)/C(=C/C=C/c3ccccc3)SC2=S)cc1 | . | . | . | . | / | .
O=c1[nH]c2ccccc2cc1-c1nnn(-c2ccccc2)n1 | . | . | . | . | . | .
COc1cc(C)ccc1OCC(=O)Nc1ccc2c(c1)OCO2 | . | . | . | . | . | 48
Cc1ccc2c(c1)c1ccc3c(c1n2C)C(=O)C=CC3=O | . | . | . | 93 | . | .
COCC(=O)Nc1ccc2c(c1)C(=O)N(C)[C@@H]1CC[C@@H](CC(=O)NCC3CC3)O[C@H]1CO2 | . | . | / | / | . | /
CCOC(=O)N=Nc1c2ccccc2c2nc3no[nH]c3nc12 | 87 | / | . | 103 | 54 | .
COc1ccccc1CN(C)C(=O)C1COc2ccccc2O1 (stereo unspecified) | . | . | / | . | / | 39
COc1cc(/C=N/Nc2snc(SC)c2C#N)ccc1O | / | 60 | . | . | / | /
C[C@@H]1CN([C@H](C)CO)S(=O)(=O)c2ccc(-c3ccccc3)cc2O[C@@H]1CN(C)C(=O)c1ccc2c(c1)OCO2 | . | . | / | / | . | /
CC(=O)c1cccc(NC(=O)c2ccc(-c3ccccc3[N+](=O)[O-])o2)c1 | . | 103 | . | . | / | 109
COc1ccc(S(=O)(=O)N2Cc3ccccc3CC2C(=O)Nc2ccc3c(c2)OCO3)cc1 (stereo unspecified) | . | 59 | . | . | / | .
Cc1ccnc(NC(=O)c2ccc(S(=O)(=O)N3CCC(C)CC3)cc2)c1 | . | / | 97 | . | . | 36
CCc1ccc(NC(=O)c2cc(C(C)C)on2)cc1 | / | . | . | . | / | /
CCCNC(=O)C[C@H]1CC[C@@H]2[C@@H](COc3ccc(NC(=O)c4ccc(C(F)(F)F)cc4)cc3C(=O)N2C)O1 | . | . | / | / | . | /
CC(=C/c1ccco1)/C=N/N1CCN(c2ccccc2)CC1 | . | 49 | / | . | / | /
Cc1ccc(C)c(C(=O)Nc2nc3ccccc3[nH]2)c1 | . | . | . | . | . | .
c1ccc(N2CCN(c3ncnc4c3oc3ccccc34)CC2)cc1 | / | . | . | . | / | /
Cc1nnc(SCC(=O)c2ccc(Cl)cc2)n(N)c1=O | . | / | . | . | . | 43.0
Cc1cc(C(=O)Cn2nc(C(=O)O)c3ccccc3c2=O)c(C)n1-c1cccc(C(F)(F)F)c1 | . | . | . | . | . | .
Cc1ccc(S(=O)(=O)N2CC[C@H]3[C@@H](CO)N(C)c4ccc(-c5cccc(C#N)c5)cc4[C@H]32)cc1 | . | . | / | / | . | /
COc1ccc(S(=O)(=O)N(C)C[C@@H]2OCCCC[C@H](C)Oc3ccc(NC(=O)CCC(F)(F)F)cc3C(=O)N([C@@H](C)CO)C[C@@H]2C)cc1 | . | . | / | / | . | /

Source: PubChem (Broad Institute)
